Experimental data taken from PubChem BioAssay (NCI).
The panel holds about 79,000 compounds, 15% with a hit somewhere; the sample as a whole holds those more often. Activity calls are given as the source filed them. Cut-off read from the data, not from the text of the source: active = growth inhibition above about 70%; inactive = the rest.

Key:
[1] = NCI Yeast Anticancer Drug Screen. Data for the wt1 strain (AID 149);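 note: 0% = growth of vehicle-treated wt1 cultures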; settings: S. cerevisiae wt1 strain (SPY 50644) growth inhibition, hits give high values
Summary of the method: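 Vehicle-normalised growth inhibition; strain wt1; compound exposure.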

[2] = NCI Yeast Anticancer Drug Screen. Data for the rad50EPP+ strain (AID 151);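 note: 0% = growth of vehicle-treated control cultures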; settings: S. cerevisiae rad50 mutant strain, hits give high values
Summary of the method: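 Yeast strain carrying rad50 alteration (rad50EPP+) exposed to compounds; growth inhibition measured relative to vehicle-treated controls.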

[3] = NCI Yeast Anticancer Drug Screen. Data for the mgt1 strain (AID 153); settings: S. cerevisiae mgt1 mutant growth inhibition, hits give high values
Summary of the method: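 Yeast mgt1 strain (DNA repair/cell-cycle alteration panel) exposed to compounds; growth inhibition measured relative to vehicle-treated controls.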

[4] = NCI Yeast Anticancer Drug Screen. Data for the rad50 strain (AID 155);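 note: 0% = growth of vehicle-only cultures of the same strain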; settings: S. cerevisiae rad50 strain growth inhibition, hits give high values
Summary of the method: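 A DNA repair-deficient yeast mutant serves as the test organism; compound-induced growth inhibition is calculated against vehicle-treated cells.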

[5] = NCI Yeast Anticancer Drug Screen. Data for the mec2-1 strain (AID 157); settings: S. cerevisiae mec2-1 strain, hits give high values
Summary of the method: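 mec2-1 yeast strain, carrying an alteration in DNA damage repair or cell cycle control, was exposed to compounds; growth inhibition was measured relative to vehicle-treated controls.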

[6] = NCI Yeast Anticancer Drug Screen. Data for the rad14 strain (AID 159);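 note: 0% = growth of vehicle-treated control cultures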; settings: S. cerevisiae rad14 strain growth inhibition, hits give high values
Summary of the method: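 Vehicle-treated cultures served as the baseline for growth inhibition of a DNA repair-mutant yeast strain exposed to each compound.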

[7] = NCI Yeast Anticancer Drug Screen. Data for the sgs1 mgt1 strain (AID 161);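 note: 0% = growth of cultures given vehicle only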; settings: S. cerevisiae sgs1 mgt1 strain, hits give high values
Summary of the method: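 Yeast cells carrying a defined DNA-repair defect were exposed to test compounds. Growth inhibition was measured relative to vehicle-treated controls.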

[8] = NCI Yeast Anticancer Drug Screen. Data for the CLN2oe strain (AID 163);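 note: 0% = growth of vehicle-only control cultures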; settings: S. cerevisiae CLN2oe strain, hits give high values
Summary of the method: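 Yeast cells carrying a defined cell-cycle control alteration were exposed to test compounds. Growth inhibition was scored against vehicle-treated control cultures.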

[9] = NCI Yeast Anticancer Drug Screen. Data for the cln2 rad14 strain (AID 165);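 note: 0% = growth equal to vehicle treated cultures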; settings: S. cerevisiae cln2 rad14 strain, hits give high values
Summary of the method: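 Yeast carrying cln2 and rad14 alterations (cell cycle control and DNA damage repair) were exposed to compounds. Growth inhibition was measured against vehicle-treated controls.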

[10] = NCI Yeast Anticancer Drug Screen. Data for the bub3 strain (AID 167); settings: S. cerevisiae bub3 mutant strain, hits give high values
Summary of the method: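 Inhibition values come from growth of compound-treated mutant yeast normalised to vehicle-treated controls.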

[11] = NCI Yeast Anticancer Drug Screen. Data for the wt2 strain (AID 169);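 note: 0% = growth of vehicle-treated yeast cultures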; settings: S. cerevisiae wt2 strain growth inhibition, hits give high values
Summary of the method: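 Yeast cells were exposed to test compounds, and growth inhibition was measured relative to vehicle-treated controls.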

[12] = NCI Yeast Anticancer Drug Screen. Data for the mlh1 strain (AID 171);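 note: 0% = growth of vehicle-treated control cultures of the same strain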; settings: S. cerevisiae mlh1 strain growth inhibition, hits give high values
Summary of the method: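 Yeast carrying a defined genetic alteration in DNA damage repair or cell cycle control were exposed to test compounds. Growth inhibition was measured relative to vehicle-treated controls.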

[13] = NCI Yeast Anticancer Drug Screen. Data for the sgs1 strain (AID 173);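 note: 0% = growth of vehicle-only control cultures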; settings: S. cerevisiae sgs1 mutant, hits give high values
Summary of the method: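 Yeast mutant strains carrying defined defects in DNA damage repair or cell cycle control were exposed to test compounds. Growth inhibition was scored against vehicle-treated controls.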

[14] = NCI Yeast Anticancer Drug Screen. Data for the mlh1 rad18 strain (AID 175); settings: S. cerevisiae mlh1 rad18 strain growth inhibition, hits give high values
Summary of the method: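 Growth inhibition of the yeast strain was measured after compound exposure and expressed relative to vehicle-treated controls. The strain carries defined defects in DNA damage repair.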

[15] = NCI Yeast Anticancer Drug Screen. Data for the rad18 strain (AID 177); settings: S. cerevisiae rad18 mutant growth inhibition, hits give high values
Summary of the method: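 Yeast carrying a defined DNA damage repair alteration were exposed to compounds. Growth inhibition was expressed relative to vehicle-treated controls.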

[16] = NCI Yeast Anticancer Drug Screen. Data for the rad52 strain (AID 147);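 note: 0% = growth of vehicle-treated control cultures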; settings: S. cerevisiae rad52 mutant growth inhibition, hits give high values
Summary of the method: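 Yeast strain carrying a DNA damage repair alteration was exposed to test compounds. Growth inhibition was measured relative to vehicle-treated controls.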

[17] = at 5.0 µM (retest, dose inferred, filed as 0.5)
[18] = at 50.0 µM (retest, dose inferred, filed as 5.0)

Measured: growth inhibition

COc1ccc(/C(C)=N/OC(=O)c2c(-c3ccccc3Cl)noc2C)cc1CN1CCOCC1
inactive: [1]; at 1.2 µM -7% | [1]; at 3.7 µM -10% | [1]; at 11.0 µM -14% | [1]; at 33.0 µM -7% | [1]; at 100.0 µM 39% | [2]; at 1.2 µM -36% | [2]; at 3.7 µM -39% | [2]; at 11.0 µM -41% | [2]; at 33.0 µM -32% | [2]; at 100.0 µM -27% | [3]; at 1.2 µM -3% | [3]; at 3.7 µM -5% | [3]; at 11.0 µM 0% | [3]; at 33.0 µM 36% | [4]; at 1.2 µM -39% | [4]; at 3.7 µM -28% | [4]; [17] 63% | [4]; at 11.0 µM -20% | [4]; at 33.0 µM 21% | [4]; at 50.0 µM 64.7% | [5]; at 1.2 µM -25% | [5]; at 3.7 µM 2% | [5]; [17] 68% | [5]; at 11.0 µM -12% | [5]; at 33.0 µM 7% | [5]; at 50.0 µM 14.3% | [5]; at 100.0 µM 50% | [6]; at 1.2 µM -8% | [6]; at 3.7 µM -17% | [6]; at 11.0 µM -20% | [6]; at 33.0 µM 45% | [7]; [17] -16% | [8]; at 1.2 µM -12% | [8]; at 3.7 µM -7% | [8]; at 11.0 µM 8% | [8]; at 33.0 µM 17% | [8]; at 100.0 µM 60% | [9]; [17] 46% | [9]; at 50.0 µM 45.8% | [10]; at 1.2 µM -6% | [10]; at 3.7 µM -7% | [10]; [17] 17% | [10]; at 11.0 µM -18% | [10]; at 33.0 µM 5% | [10]; at 50.0 µM 58.8% | [10]; at 100.0 µM 50% | [11]; at 1.2 µM -18% | [11]; at 3.7 µM -27% | [11]; at 11.0 µM -21% | [11]; at 33.0 µM -7% | [11]; at 100.0 µM 65% | [12]; at 1.2 µM -22% | [12]; at 3.7 µM -16% | [12]; at 11.0 µM -27% | [12]; at 33.0 µM 14% | [13]; at 1.2 µM -30% | [13]; at 3.7 µM -29% | [13]; at 11.0 µM -19% | [13]; at 33.0 µM 30% | [14]; [17] 53% | [14]; at 50.0 µM 57.4% | [15]; at 1.2 µM -16% | [15]; at 3.7 µM -14% | [15]; at 11.0 µM -2% | [15]; at 33.0 µM 21%
active: [3]; at 100.0 µM 87% | [4]; [18] 88% | [4]; at 100.0 µM 70% | [5]; [18] 98% | [6]; at 100.0 µM 91% | [7]; [18] 98% | [7]; at 50.0 µM 74.4% | [9]; [18] 97% | [10]; [18] 97% | [12]; at 100.0 µM 85% | [13]; at 100.0 µM 78% | [14]; [18] 85% | [15]; at 100.0 µM 74%

CCN(CC)CCC(=O)c1ccc(Oc2ccc(F)cc2)cc1
inactive: [16]; at 1.2 µM -23% | [16]; at 3.7 µM -26% | [16]; at 11.0 µM -40% | [16]; at 33.0 µM 8% | [3]; at 1.2 µM 49% | [3]; at 3.7 µM 59% | [4]; at 1.2 µM -5% | [4]; at 3.7 µM -21% | [4]; [17] 46% | [4]; at 11.0 µM -17% | [4]; at 33.0 µM 2% | [4]; at 50.0 µM 57% | [5]; at 1.2 µM 17% | [5]; at 3.7 µM 35% | [5]; [17] 41% | [5]; at 11.0 µM 42% | [5]; at 33.0 µM 52% | [5]; at 50.0 µM 44.5% | [6]; at 1.2 µM 5% | [6]; at 3.7 µM 39% | [6]; at 11.0 µM 51% | [7]; [17] 62% | [7]; [18] 66% | [8]; at 1.2 µM 10% | [8]; at 3.7 µM 17% | [8]; at 11.0 µM 35% | [8]; at 33.0 µM 54% | [8]; at 100.0 µM 68% | [9]; [17] 21% | [9]; [18] 3% | [9]; at 50.0 µM 32.9% | [10]; at 1.2 µM 35% | [10]; at 3.7 µM 46% | [10]; [17] 55% | [10]; at 11.0 µM 58% | [10]; [18] 47% | [10]; at 50.0 µM 69.6% | [11]; at 1.2 µM 17% | [11]; at 3.7 µM 21% | [11]; at 11.0 µM 41% | [12]; at 1.2 µM 34% | [12]; at 3.7 µM 37% | [12]; at 11.0 µM 58% | [13]; at 1.2 µM -12% | [13]; at 3.7 µM -2% | [13]; at 11.0 µM 11% | [13]; at 33.0 µM 59% | [14]; [17] 65% | [14]; at 50.0 µM 47.5% | [15]; at 1.2 µM 4% | [15]; at 3.7 µM 26% | [15]; at 11.0 µM 27% | [15]; at 33.0 µM 52%
active: [16]; at 100.0 µM 83% | [3]; at 11.0 µM 76% | [3]; at 33.0 µM 92% | [3]; at 100.0 µM 94% | [4]; [18] 82% | [4]; at 100.0 µM 87% | [5]; [18] 87% | [5]; at 100.0 µM 95% | [6]; at 33.0 µM 79% | [6]; at 100.0 µM 81% | [7]; at 50.0 µM 76.5% | [10]; at 33.0 µM 83% | [10]; at 100.0 µM 97% | [11]; at 33.0 µM 71% | [11]; at 100.0 µM 80% | [12]; at 33.0 µM 73% | [12]; at 100.0 µM 83% | [13]; at 100.0 µM 96% | [14]; [18] 93% | [15]; at 100.0 µM 96%

CC(=O)Nc1ccc(/C=C(\C#N)c2ccc(C)cc2)cc1
active: [4]; [18] 93% | [5]; [18] 95%
inactive: [1]; at 1.2 µM 0% | [1]; at 3.7 µM -2% | [1]; at 11.0 µM -6% | [1]; at 33.0 µM -6% | [1]; at 100.0 µM 1% | [2]; at 1.2 µM -11% | [2]; at 3.7 µM -20% | [2]; at 11.0 µM -18% | [2]; at 33.0 µM -8% | [2]; at 100.0 µM -5% | [3]; at 1.2 µM -6% | [3]; at 3.7 µM -16% | [3]; at 11.0 µM -17% | [3]; at 33.0 µM -10% | [3]; at 100.0 µM -13% | [4]; at 1.2 µM -25% | [4]; at 3.7 µM -23% | [4]; [17] 30% | [4]; at 11.0 µM -23% | [4]; at 33.0 µM -13% | [4]; at 50.0 µM 28.4% | [4]; at 100.0 µM -1% | [5]; at 1.2 µM -16% | [5]; at 3.7 µM -23% | [5]; [17] 40% | [5]; at 11.0 µM -22% | [5]; at 33.0 µM -33% | [5]; at 50.0 µM 18.7%
